RAD54 inh = inhibitors of human RAD54 branch migration, primary screen, biochemical, fluorescence, single point. inhibition, % at 10.4 µM. RAD54 Holliday junction branch migration, FAM/BHQ fluorescence. hit rate 0.14% among 360,000. DNA repair and recombination protein RAD54-like (Homo sapiens), Q92698;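 active = mean normalized replicate activity at least 40 and at least half of replicates scoring 40 or more; inconclusive = only one of the two criteria met; inactive = mean below 40 and under half of replicates reaching 40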;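 also: 0% = median of neutral control wells and 100% = median of positive control wells; inhibitors cause a drop in the FAM fluorescence signal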
Myeloid diff 2 = induction of myeloid progenitor differentiation, primary screen, cell-based, flow cytometry, MLPCN library | ER-HoxA9 myeloid progenitors, lysozyme-GFP differentiation | calls only at 10 µM | hit rate 1% among 360,000;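 active = normalized GFP-positive differentiation at or above the plate's own cutoff, the solvent-only control mean plus 3 SD; inconclusive = no clear call, values can overlap the other calls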;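 also: cells exposed to compound for four days before flow analysis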
Vif inh = HIV Vif self-association inhibitors, primary screen, imaging, HEK293T, single point; HEK293T cells, Vif self-association by quenched fluorescence, 24 h; inhibition, % at 7.49 µM; hit rate 0.35% among 340,000; in the data active = inhibition above about 50%, passing the limit was not always enough; inconclusive = no clear call, values can overlap the other calls; inactive = below about 31%
N-glyco inh = increase of ERlucT glycosylation luciferase signal, primary screen, N-linked glycosylation inhibitor project, D54 ERlucT cells, luminescence, set 2; reporter increase, % at 12.5 µM; D54 ERlucT glycosylation luciferase reporter, 24 h; percent of 100 nM tunicamycin response; hit rate 0.23% among 360,000;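 active = mean luciferase reporter signal, scaled so untreated is 0 and the glycosylation-blocking control 100, at or above a set limit in every replicate; inconclusive = mean reaches the limit but not every replicate does; inactive = mean below the limit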;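 also: luciferase carries N-glycosylation sites so blocking glycosylation raises the light; 0% = median of neutral control wells and 100% = median of 100 nM tunicamycin wells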
ABCB6 inh 2 = ABCB6 transporter inhibitors, primary screen, K562-ABCB6 cells, flow cytometry, MLPCN library | ATP-binding cassette sub-family B member 6 (Homo sapiens), Q9NP58 | K562-ABCB6 porphyrin accumulation, 1 h; stronger effect = lower value | fluorescence ratio to DMSO, % at 10 µM | hit rate 0.19% among 360,000 | AID 602162, 2011;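 active = fluorescence ratio to DMSO below 75%, the collection mean minus 3 SD; inconclusive = too few cells collected in the well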;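 also: signal is porphyrin accumulated inside mitochondria; 100% equals median channel fluorescence of DMSO control wells; lower ratio means ABCB6 inhibition with less porphyrin fluorescence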
Target sequence (Q9NP58 whole entry, looked up): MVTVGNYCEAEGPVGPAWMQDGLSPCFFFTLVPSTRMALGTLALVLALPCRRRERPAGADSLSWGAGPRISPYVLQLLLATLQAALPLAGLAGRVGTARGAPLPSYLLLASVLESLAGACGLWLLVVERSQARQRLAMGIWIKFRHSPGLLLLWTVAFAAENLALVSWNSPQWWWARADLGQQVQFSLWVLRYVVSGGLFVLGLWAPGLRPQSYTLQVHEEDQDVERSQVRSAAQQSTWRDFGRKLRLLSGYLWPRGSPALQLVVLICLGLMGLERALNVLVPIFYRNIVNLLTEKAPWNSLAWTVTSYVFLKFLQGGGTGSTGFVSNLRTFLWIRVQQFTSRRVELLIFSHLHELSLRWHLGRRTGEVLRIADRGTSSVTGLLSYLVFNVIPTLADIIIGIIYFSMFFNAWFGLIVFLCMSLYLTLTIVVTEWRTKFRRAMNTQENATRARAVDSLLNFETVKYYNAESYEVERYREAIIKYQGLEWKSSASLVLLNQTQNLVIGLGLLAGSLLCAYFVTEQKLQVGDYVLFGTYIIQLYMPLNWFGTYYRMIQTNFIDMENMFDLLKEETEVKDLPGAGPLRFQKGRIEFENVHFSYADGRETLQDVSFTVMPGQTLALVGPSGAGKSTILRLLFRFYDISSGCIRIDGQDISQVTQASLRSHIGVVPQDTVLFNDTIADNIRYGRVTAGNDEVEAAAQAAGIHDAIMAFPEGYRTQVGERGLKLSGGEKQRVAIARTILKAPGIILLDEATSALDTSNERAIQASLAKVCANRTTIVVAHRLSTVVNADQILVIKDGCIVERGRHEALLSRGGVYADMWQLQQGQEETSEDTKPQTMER
ABCB6 blocker 1 = ABCB6 transporter inhibitors, confirmation, K562-ABCB6 cells, flow cytometry, cherry pick 1 | shares compounds with ABCB6 inh 2 | K562-ABCB6 porphyrin accumulation, 1 h; stronger effect = lower value | ratio response (% of DMSO), % at 10 µM | 700 tested, under 10 active | AID 602430, 2012;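 active = repeat-averaged ratio response below 75% of DMSO, the collection mean minus 3 SD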;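 also: median porphyrin fluorescence at 575 nm with 488 nm excitation from mitochondria; lower ratio means less porphyrin signal so ABCB6 inhibition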
Numbers without * were called inactive. Only some compounds are listed: those with a hit (about 1.6% of all), similar ones and a draw of the others.

For CCOC(=O)C1(C(=O)OCC)CCN(S(=O)(=O)c2ccccc2)CC1 the results were Myeloid diff 2 inactive, Vif inh 20, N-glyco inh -1, ABCB6 inh 2 101 and ABCB6 blocker 1 99.
`CCN(CC)C(=O)CSc1nc(O)c(Cc2ccccc2)c(=O)n1-c1ccccc1` gave RAD54 inh -7, Myeloid diff 2 inactive, Vif inh 28, N-glyco inh 1, ABCB6 inh 2 57* and ABCB6 blocker 1 100.
For COC(=O)c1ccc(NC(=O)c2nc(S(=O)(=O)Cc3cccc(C)c3)ncc2Cl)cc1 the results were RAD54 inh -13, Myeloid diff 2 inactive, Vif inh -21, N-glyco inh -3, ABCB6 inh 2 41* and ABCB6 blocker 1 91.
For CN1C(=O)c2cc(NC(=O)c3ccc(Cl)cc3)ccc2OC[C@@H]2O[C@@H](CC(=O)NCc3cccc(F)c3)CC[C@@H]21 the results were RAD54 inh 3.
For COc1ccc2oc(-c3ccc(NC(=O)c4ccc(N5CCOCC5)c([N+](=O)[O-])c4)cc3)nc2c1 the results were RAD54 inh -4, Myeloid diff 2 inactive, Vif inh -7, N-glyco inh -6, ABCB6 inh 2 60* and ABCB6 blocker 1 98.
For COCCn1c(=O)[nH]c(=O)c2c1nc(-c1ccc(-c3ccc(Cl)cc3[N+](=O)[O-])o1)n2Cc1ccccc1 the results were Myeloid diff 2 inactive, Vif inh -4, N-glyco inh 10 and ABCB6 inh 2 113.
`Nc1ccc2c(c1)Cc1cc([N+](=O)[O-])ccc1-2` gave Myeloid diff 2 inactive, Vif inh 4, N-glyco inh 11 and ABCB6 inh 2 123.
COc1ccc(NC(=O)N(C)C[C@@H]2OCCCC[C@@H](C)Oc3ccc(NS(=O)(=O)c4c(C)noc4C)cc3C(=O)N([C@H](C)CO)C[C@H]2C)cc1 was read as RAD54 inh 3.
Screening Cc1nc2c(C(=O)N3CCCCC3)cnn2c(C)c1Cc1ccccc1F returned RAD54 inh 4, Myeloid diff 2 inactive, Vif inh -9, N-glyco inh -8, ABCB6 inh 2 96 and ABCB6 blocker 1 98.
Screening C[C@H](CO)N1C[C@H](C)[C@@H](CN(C)C(=O)Nc2ccc3c(c2)OCO3)OCCCC[C@H](C)Oc2ccc(NC(=O)c3ccncc3)cc2C1=O returned RAD54 inh -6.
Screening O=C(C[C@@H]1C[C@@H]2c3cc(NC(=O)CC4CC4)ccc3O[C@@H]2[C@@H](CO)O1)NCc1cccnc1 returned RAD54 inh 6.
Screening CC(Oc1ccc(Cl)cc1Cl)c1ccnc2nc(N3CCOCC3)nn12 (stereo unspecified) returned RAD54 inh -7, Myeloid diff 2 inactive, Vif inh -17, N-glyco inh 1, ABCB6 inh 2 74* and ABCB6 blocker 1 99.
Screening O=C(c1cccc(F)c1)N1CC[C@@H]2[C@H](CO)Nc3ccc(-c4cccc(F)c4)cc3[C@@H]21 returned RAD54 inh -5.
CC1(C)CC(=O)C(C2C3=C(CC(C)(C)CC3=O)Oc3ccc4ccccc4c32)C(=O)C1 (stereo unspecified) was read as Myeloid diff 2 inactive, Vif inh 2, N-glyco inh -4, ABCB6 inh 2 74* and ABCB6 blocker 1 102.
Screening CC1(C(=O)NS(=O)(=O)c2ccc(C#N)cc2)CCN1C(=O)Cc1cc(F)ccc1F (stereo unspecified) returned RAD54 inh -1, Myeloid diff 2 inactive, Vif inh -3, N-glyco inh 1, ABCB6 inh 2 104 and ABCB6 blocker 1 99.
Screening O=C1c2cccc3cccc(c23)C(=O)N1CCN1CCN(CC(O)COc2ccccc2)CC1 (stereo unspecified) returned RAD54 inh 42, Myeloid diff 2 inactive, Vif inh -7, N-glyco inh 2 and ABCB6 inh 2 109.
O=C(CCCN1C(=O)/C(=C\c2ccccc2)SC1=S)Nc1ccc(C(=O)O)cc1 was read as RAD54 inh -7, Myeloid diff 2 inconclusive, Vif inh 7, N-glyco inh -1 and ABCB6 inh 2 102.
For CCOC(=O)c1sc2nc(C)cc(-c3ccccc3)c2c1N the results were Myeloid diff 2 inactive, Vif inh 1, N-glyco inh 2, ABCB6 inh 2 71* and ABCB6 blocker 1 100.
O=C(c1ccc(COc2ccc(Br)cc2)o1)N1N=C(C(F)F)CC1(O)C(F)F (stereo unspecified) was read as Myeloid diff 2 inactive, Vif inh -4, N-glyco inh -2, ABCB6 inh 2 94 and ABCB6 blocker 1 100.
Screening C[C@H](O)C#Cc1cnc2c(c1)C(=O)N([C@@H](C)CO)C[C@@H](C)[C@H](CN(C)C(=O)Cc1ccccn1)O2 returned RAD54 inh 1.
`COCCNC(=O)CCc1nnc2ccc(N3CCC(C)CC3)nn12` gave RAD54 inh 8, Myeloid diff 2 inactive, Vif inh 3, N-glyco inh 2, ABCB6 inh 2 96 and ABCB6 blocker 1 101.
For CCCC(=O)Nc1ccc2c(c1)C(=O)N(C)C[C@@H](OC)[C@H](C)CN(C(=O)Cc1ccccn1)[C@H](C)CO2 the results were RAD54 inh -2.
Screening O=C(NC1CCCCC1)N1CCC(c2nc(-c3ccc(S(=O)(=O)N4CCCC4)cc3)no2)CC1 returned RAD54 inh 12, Myeloid diff 2 inactive, Vif inh -25, N-glyco inh -5, ABCB6 inh 2 70* and ABCB6 blocker 1 103.
`C[C@H]1CCCCO[C@H](CN(C)C(=O)c2ccccc2)[C@@H](C)CN([C@@H](C)CO)C(=O)c2cc(NC(=O)Nc3ccc4c(c3)OCO4)ccc2O1` gave RAD54 inh -7.
For Cc1cc(C)cc(N2CC(O)=C(c3nc4ccccc4c(=O)[nH]3)C2=N)c1 the results were Myeloid diff 2 inactive, Vif inh 2, N-glyco inh 3 and ABCB6 inh 2 97.
Screening O=C(c1ccc(COc2ccccc2Cl)o1)N1N=C(C(F)F)CC1(O)C(F)F (stereo unspecified) returned RAD54 inh -4, Myeloid diff 2 inactive, Vif inh -4, N-glyco inh -2, ABCB6 inh 2 96 and ABCB6 blocker 1 100.

Compound activity deposited in PubChem by several laboratories.
